Our source for the Potency values is PubChem BioAssay (NCATS).

Inconclusive results are not listed. Entries that show only a call come without a potency. Activity calls are given as the source filed them. The call rests on the fitted dose curve; in most records, active means well fitted inhibition curve with a large enough effect; inconclusive means small, poorly fitted or top-dose-only effect; inactive means flat fitted curve, though single readings scatter.

The target in this experiment is Glutathione peroxidase 1 (Homo sapiens) (UniProt P07203). The experiment can be described thus: Primary qHTS Assay for Inhibitors of Recombinant Selenoprotein Glutathione Peroxidase 1 (GPX1) (AID 1845191). Further: nearly all actives have a fitted effect of over 65% in size. To be noted: recombinant GPX1, GR-coupled NADPH fluorescence, 15 min; series mostly up to 48.8 µM. In outline: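 GR-coupled assay: compounds preincubated 30 min at room temperature with GPX1, then reaction started with CHP; final 10 nM GPX1, 1 mM GSH, 0.5 mM CHP, 0.5 mM NADPH, 100 nM GR, 0.01% BSA, pH 7.5 Tris buffer. NADPH fluorescence (340/450 nm) read at 0 and 15 min.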
Glutathione peroxidase 1 (Homo sapiens), sequence (P07203 whole entry, looked up): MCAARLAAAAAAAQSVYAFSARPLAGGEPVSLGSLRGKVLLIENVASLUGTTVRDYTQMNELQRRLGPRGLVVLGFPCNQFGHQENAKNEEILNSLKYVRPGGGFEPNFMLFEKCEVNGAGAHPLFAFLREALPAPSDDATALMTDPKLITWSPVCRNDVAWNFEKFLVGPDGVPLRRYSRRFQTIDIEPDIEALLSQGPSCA
As to `CCC(=O)NC[C@@H]1C[C@H]1c1cccc2c1CCO2`, the Potency result is “inactive”. Take `C/C=C(\C)C(=O)O`: the Potency entry is “inactive”.

For the compound `Cc1ccc(N2CCN(C(=O)CCc3c(C)nc4c(c3C)c(=O)n(C)c(=O)n4C)CC2)c(C)c1`, the Potency result is “inactive”. For `NC(=O)C1(N2CCCCC2)CCN(CCCN2c3ccccc3CCc3ccccc32)CC1`, the Potency result is “inactive”. Take `CC[C@H]1OC(=O)C[C@@H](O)[C@H](C)[C@@H](OC2OC(C)C(O)C(N(C)C)C2O)[C@@H](CCN2CCCCC2)C[C@@H](C)C(=O)/C=C/C(C)=C/[C@@H]1CN1CCCCC1` (stereo partly drawn): the Potency entry was “inactive”.

Consider `O=C(O[C@H]1C[N+]2(CCCOc3ccccc3)CCC1CC2)C(O)(c1cccs1)c1cccs1`, for which the Potency entry is “inactive”.

On to `Cc1nc2c(c(C)c1CCC(=O)N1CCN(c3ccccc3)CC1)c(=O)n(C)c(=O)n2C`, for which the Potency entry was “inactive”. For `Cn1c(=O)cc(N2CCC[C@@H](N)C2)n(Cc2cc(F)ccc2C#N)c1=O` the value was “inactive”; for `CCC(=O)O[C@]1(C(=O)COC(C)=O)CC[C@H]2[C@@H]3C[C@H](C)C4=CC(=O)C=C[C@]4(C)[C@H]3[C@@H](O)C[C@@]21C`, “inactive”. On to `Cc1ccc(C(=O)/C=C/c2ccccc2)s1`, for which the Potency result is “inactive”. As to `C[C@@H]1O[C@@H](O[C@@H]2/C=C/C=C/C=C\C=C\C[C@H](C)OC(=O)/C=C/[C@H]3O[C@@H]3C[C@H](O)C[C@]3(O)C[C@@H](O)[C@@H](C(=O)O)[C@H](C2)O3)[C@H](O)[C@H](N)[C@@H]1O`, the Potency result was “inactive”.

In the case of `COc1ccc(C(=O)Nc2ccc3oc(-c4ccc(F)cc4Cl)nc3c2)cc1`, the Potency entry was “inactive”. For the compound `Cn1c(=O)oc2ccc(C(=O)N[C@H](C3CCNCC3)C3CC(O)C3)cc21` (stereo partly drawn), the Potency result is “inactive”.
